# The panel holds about 83,000 compounds, 20% with a hit somewhere; the sample as a whole holds those more often.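 Each cell line was grown in a 96-well plate and treated with one concentration of compound for 48 hours. Values below 10 were considered active.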 A number with no mark means an inactive call. The source made the active and inactive calls.
# What was measured:
# Test in all cases: NCI-60 one-dose screen, 48 h (100 = growth as untreated, 0 = no growth, -100 = all killed)
# NCI-H23 lung = details: 10 µM unless noted
# NCI-H226 lung = details: 10 µM unless noted
# NCI-H322M lung = details: 10 µM unless noted
# NCI-H460 lung = details: 10 µM unless noted
# HOP-92 NSCLC = details: 10 µM
# NCI-H522 lung = details: 10 µM
# A549/ATCC NSCLC = details: 10 µM unless noted
# 786-0 renal = details: 10 µM unless noted
# COLO 205 colon = details: 10 µM unless noted
# DU-145 prostate = details: 10 µM unless noted
# K-562 leukemia = details: 10 µM unless noted
# MALME-3M melanoma = details: 10 µM unless noted
# MDA-MB-231 breast = details: 10 µM unless noted
# RXF 393 renal = details: 10 µM unless noted
# SF-268 CNS = details: 10 µM unless noted
# SF-295 CNS = details: 10 µM unless noted
# SF-539 CNS = details: 10 µM unless noted
# UACC-257 melanoma = details: 10 µM unless noted
# M14 melanoma = details: 10 µM unless noted
Structure (SMILES),growth (NCI-H23 lung),growth (NCI-H226 lung),growth (NCI-H322M lung),growth (NCI-H460 lung),growth (HOP-92 NSCLC),growth (NCI-H522 lung),growth (A549/ATCC NSCLC),growth (786-0 renal),growth (COLO 205 colon),growth (DU-145 prostate),growth (K-562 leukemia),growth (MALME-3M melanoma),growth (MDA-MB-231 breast),growth (RXF 393 renal),growth (SF-268 CNS),growth (SF-295 CNS),growth (SF-539 CNS),growth (UACC-257 melanoma),growth (M14 melanoma)
COc1cc(CCNc2cnc3cc(N)cc(N)c3n2)cc(OC)c1,107%,99.4%,102%,120%,154%,98.2%,112%,101%,136%,118%,35.3%,146%,96.7%,114%,109%,116%,123%,111%,
O=C1NCCN1/N=C/c1c(Cl)nc2n1CCS2,106%,151%,94.6%,111%,51.3%,34.3%,113%,90%,133%,85.8%,87.3%,91.7%,130%,150%,113%,111%,94.9%,105%,
CCOC(=O)CSSCC(=O)OCC,112%,123%,106%,108%,103%,99.7%,98.7%,106%,113%,106%,101%,112%,107%,128%,104%,100%,95.9%,94.1%,119%
CCOC(=O)C1=C(c2ccccc2)NC(=O)NC1CN1C(=O)c2ccccc2C1=O (stereo not given),93.9%,105%,118%,105%,72.9%,108%,127%,102%,116%,105%,50.6%,71.2%,108%,116%,93.7%,115%,106%,112%,
COC1(OC)N=C(N)C2(C#N)C3(C(=O)Nc4ccccc43)C12C#N (stereo not given),81.6%,62.5%,105%,104%,73%,80.7%,104%,94.3%,116%,68.2%,85.3%,-3.2% (active),73.6%,61%,105%,96.4%,61.2%,100%,
FC(F)(F)c1cccc(-c2[nH]ncc2-c2nnnn2-c2ccccc2)c1,73.9%,76.2%,57.7%,21.8%,34.2%,23%,41.8%,58.2%,36%,76.1%,11.8%,61.6%,41%,-20.4% (active),66.4%,56.7%,63.9%,48.4%,
CCc1c(C)c2ccc(OCC(=O)N=Nc3c(O)[nH]c4ccccc34)c(C)c2oc1=O,5.58% (active),12.4%,-14.2% (active),-46.7% (active),29.7%,-9.85% (active),30.2%,-22.9% (active),31.4%,7.92% (active),4.73% (active),42.5%,0.841% (active),35.7%,18.4%,-9.71% (active),85%,28.2%,3.57% (active)
Nc1cc(N)c2nc(-c3ccccc3)c(NCCc3ccc(Cl)c(Cl)c3)nc2c1,-63.9% (active),-76.2% (active),-91.7% (active),-10.9% (active),-78.5% (active),-72.1% (active),-62.8% (active),-97.9% (active),-62.4% (active),-98.6% (active),-16.9% (active),-93.3% (active),-71.1% (active),-94.3% (active),0.859% (active),-74.2% (active),-96.7% (active),5.16% (active),
CCCCCCCCCCCCCCCCCC1=NCCN1CCNC(C)=O,93%,100%,90.6%,50.5%,62.1%,98.8%,79.3%,92.3%,92.6%,69.7%,26.4%,98.9%,66.3%,99%,88.7%,108%,86.8%,108%,101%

# From PubChem BioAssay (NCI)
